The results in this text go back to PubChem BioAssay.

Activity calls are given as the source filed them.

The assay can be described thus: small-molecule microarray binders of probe aXIP, primary screen, biochemical, NeuroSMM set, 635/667 nm fluorescence (AID 1119).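 Also: probe is the protein aXip251-270 applied at 1 µg/mL to compound-printed slides; binding of probe to printed compounds measured as 667 nm fluorescence plus signal to noise.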 The conditions noted are these: higher = more signal, called active from +8 up or from −8 down.
As to `O=C1NCC(=O)N2[C@@H]1C[C@@H](C(=O)O)[C@H]2c1cccc(OCCO)c1`, the composite Z-score is 10.2 (active).

Regarding `CC(C)OC(=O)C=C1C[C@@H](c2ccccc2C(F)(F)F)O[C@@H](c2ccccc2C(F)(F)F)O1`, the composite Z-score is -0.309 (inactive).

With `C=CCOC(=O)[C@@H]1[C@H]2C(=O)O[C@H](c3ccccc3)[C@H](c3ccccc3)N2[C@H](c2ccc(OCCOC(=O)[C@@H]3C[C@@H]4C(=O)N5CCC[C@H]5C(=O)N4[C@@H]3c3ccc(O)cc3)cc2)[C@@]12C(=O)Nc1ccc(I)cc12`, the composite Z-score is 1.23 (inactive).

As to `COc1cc2c(cc1OC)CN(C(=O)[C@H]1[C@@H]3C(=O)O[C@@H](c4ccccc4)[C@@H](c4ccccc4)N3[C@@H](c3ccc(O)cc3)[C@]13C(=O)Nc1ccc(C#CC4=CCCCC4)cc13)CC2`, the composite Z-score is 0.721 (inactive).

Regarding `COc1ccc(C(=O)Nc2ccc(CN3C(=O)[C@@]4(O[C@@H](CC(=O)N5CCC[C@H]5CO)[C@H]([Si](C)(C)c5ccc(OC)cc5)[C@H]4C)c4ccccc43)cc2)cc1`, the composite Z-score is 0.277 (inactive).

Turning to `[N-]=[N+]=NCc1ccccc1C[C@]1(C(=O)NCC(O)CO)N=C(c2ccc(OCCCO)cc2)O[C@H]1c1ccccc1` (some centres undefined), the composite Z-score is -0.321 (inactive).

`COc1ccc([Si](C)(C)[C@H]2[C@H](CCO)O[C@@]3(C(=O)N(Cc4ccc(N5C(=O)COc6ccccc65)cc4)c4ccccc43)[C@@H]2C)cc1`: the composite Z-score is 0.485 (inactive).

Consider `C=C(COC)/C(=C/C[C@H](OC(=O)c1ccncc1)c1ccc(OCCO)cc1)c1cnc2ccccc2c1`, for which the composite Z-score is 0.914 (inactive).

Regarding `C=CCOC(=O)[C@@H]1[C@H]2C(=O)O[C@H](c3ccccc3)[C@H](c3ccccc3)N2[C@H](c2ccc(OCCOC(=O)[C@@H]3C[C@@H]4C(=O)N[C@@H](Cc5ccccc5)C(=O)N4[C@@H]3c3ccc(O)cc3)cc2)[C@@]12C(=O)Nc1ccc(I)cc12`, the composite Z-score is 0.364 (inactive).
